Data as given in PubChem BioAssay (NCATS).
Results filed as inconclusive are left out. The source made the active and inactive calls. Calls come from the whole dose curve.

target: Peroxisome proliferator-activated receptor delta (Homo sapiens) (UniProt Q03181); experiment: qHTS assay for small molecule agonists of peroxisome proliferator-activated receptor delta signaling (AID 588534); details: HEK293T PPARdelta-UAS-bla, beta-lactamase ratio, 18 h; series mostly up to 76.7 µM
From the text: NIH Chemical Genomics Center [NCGC] U.S. Environmental Protection Agency [EPA] National Institutes of Environmental Health Sciences [NIEHS] National Toxicology Program [NTP] NCGC Assay Overview The Peroxisome proliferator-activated receptors (PPARs) are lipid-activated transcription factors of the nuclear receptor superfamily with three distinct subtypes namely PPAR alpha, PPAR delta (also called PPAR beta) and PPAR gamma. All these subtypes heterodimerizes with Retinoid X receptor (RXR) and have different physiological functions. […] This role of PPAR delta implicates the potential use of its ligands in the treatment of metabolic disorders.
Compounds were screened in a titration series in 1536-well format. […] Concentration-response titration points for each compound were fitted to the Hill equation yielding concentrations of half-maximal stimulation (EC50) and maximal response (efficacy) values. qHTS protocol for PPAR-delta beta-lactamase assay in agonist mode [Step] [Parameter] [Value] [Description] 1. Reagent; 6 uL; 4000 cells/well 2. Incubation; 37 C for 5 hrs 3. Compounds; 23 nL; 0.59 nM to 92 uM 4. […] Incubation; 37 C for 18 hrs 6. Detection reagent; 1 uL of CCF4-dye 7. Incubation; RT for 2 hrs 8. Detection; Fluorescence; Envision plate reader

Sequence of Peroxisome proliferator-activated receptor delta (Homo sapiens) (Q03181 whole entry, looked up): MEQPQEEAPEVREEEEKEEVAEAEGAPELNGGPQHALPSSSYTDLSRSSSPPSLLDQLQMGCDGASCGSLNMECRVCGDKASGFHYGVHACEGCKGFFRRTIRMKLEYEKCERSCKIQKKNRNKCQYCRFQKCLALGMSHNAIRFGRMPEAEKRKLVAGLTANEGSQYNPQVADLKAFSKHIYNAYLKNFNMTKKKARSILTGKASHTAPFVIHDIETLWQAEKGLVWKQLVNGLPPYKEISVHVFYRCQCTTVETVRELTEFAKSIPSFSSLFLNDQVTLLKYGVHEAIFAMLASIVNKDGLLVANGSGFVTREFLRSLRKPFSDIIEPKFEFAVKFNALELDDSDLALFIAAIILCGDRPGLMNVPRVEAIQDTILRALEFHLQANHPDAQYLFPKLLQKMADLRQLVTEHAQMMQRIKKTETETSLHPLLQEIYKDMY

Compound | outcome
O=C/C=C/c1ccccc1 | inactive
ClC(Cl)(Cl)Cl | inactive
[O]=[Cd] | inactive
N#CN | inactive
C[C@H]1CC[C@@H]2[C@@H](C)[C@H]3[C@H](C[C@H]4[C@@H]5CC=C6CC(O[C@@H]7O[C@H](CO)[C@H](O)[C@H](O[C@@H]8O[C@H](CO)[C@@H](O)[C@H](O)[C@H]8O)[C@H]7O[C@H]7O[C@@H](C)[C@H](O)[C@@H](O)[C@H]7O)CC[C@]6(C)[C@H]5CC[C@]34C)N2C1 (stereo partly drawn) | inactive
COc1ccc2c(c1OC)C(=O)OC2C1c2cc3c(cc2CCN1C)OCO3 (stereo not drawn) | inactive
CC(C)(C)c1cc(O)ccc1O | inactive
NNC(N)=O | inactive
O=[N+]([O-])c1ccccc1 | inactive
O=C(O)C(Cl)(Cl)Cl | inactive
O=CC=O | inactive
CCCCCl | inactive
CC(C)Nc1ccc(Nc2ccccc2)cc1 | inactive
ClC1C(Cl)C(Cl)C(Cl)C(Cl)C1Cl (stereo not drawn) | inactive
O=Cc1ccco1 | inactive
O=C(NCNC(=O)NC1C(=O)NC(=O)N1CO)NC1C(=O)NC(=O)N1CO (stereo not drawn) | inactive
COCC(C)N(C(=O)CCl)c1c(C)csc1C (stereo not drawn) | inactive
C=CCN=C=S | inactive
O=C1C2CC=CCC2C(=O)N1SC(Cl)(Cl)Cl (stereo not drawn) | inactive
CCOC(=O)c1ccccc1C(=O)OCC | inactive
O=C1CCO1 | inactive
Clc1ccccc1Cl | inactive
ClCC1CO1 (stereo not drawn) | inactive
CCCCCCCCOC(=O)c1ccccc1C(=O)OCCCCCCCC | inactive
CC(C)CCON=O | inactive
ClC=C(Cl)Cl | inactive
CCOP(=O)(OCC)O/C(=C/Cl)c1ccc(Cl)cc1Cl | inactive
O=[N+]([O-])C(Br)(CO)CO | inactive
